Results reported in PubChem BioAssay (NCI).
Compounds without any hit were thinned out: in the full panel of roughly 83,000, 20% have a hit.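 Percent growth is the endpoint: 0 to 100 indicates growth inhibition (40 means 60% inhibition), 0 means no net growth, and negative values indicate cell death.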 The source made the active and inactive calls. How the source made its calls: active means growth percent below 10; inactive means the rest.

Legend:
Assay in all cases: NCI-60 one-dose screen, 48 h (100 = growth as untreated, 0 = no growth, -100 = all killed)
NCI-H226 lung = settings: 10 µM
NCI-H322M lung = settings: 10 µM unless noted
HOP-62 NSCLC = settings: 10 µM unless noted
NCI-H460 lung = settings: 10 µM unless noted
HOP-92 NSCLC = settings: 10 µM unless noted
NCI-H522 lung = settings: 10 µM
A549/ATCC NSCLC = settings: 10 µM unless noted
786-0 renal = settings: 10 µM unless noted
COLO 205 colon = settings: 10 µM unless noted

Measured: growth

CCC(C)[C@H]1O[C@]2(CC[C@@H]1C)C[C@@H]1C[C@@H](C/C=C(\C)[C@@H](OC3C[C@H](OC)C(O[C@H]4C[C@H](OC)[C@@H](O)[C@H](C)O4)[C@H](C)O3)[C@@H](C)/C=C/C=C3\CO[C@@H]4[C@H](O)C(C)=C[C@@H](C(=O)O1)[C@]34O)O2 (some centres undefined)
active: NCI-H226 lung 6.79% | NCI-H460 lung 3.02% | HOP-92 NSCLC -6.11% | 786-0 renal -79.7% | COLO 205 colon -41.6%
inactive: NCI-H322M lung 52.7% | HOP-62 NSCLC 29.5% | NCI-H522 lung 17.2% | A549/ATCC NSCLC 21.3%

O=C(C[Si](CC(=O)c1cccc(C(F)(F)F)c1)CC(=O)c1cccc(C(F)(F)F)c1)c1cccc(C(F)(F)F)c1
active: NCI-H460 lung 8.35% | HOP-92 NSCLC -27.9%
inactive: NCI-H226 lung 82.9% | NCI-H322M lung 74.5% | HOP-62 NSCLC 95.6% | NCI-H522 lung 68.7% | A549/ATCC NSCLC 49% | 786-0 renal 75.8% | COLO 205 colon 98.4%

CCCCCCCCCCCCCCCC[N+]1(C)CCOCC1
inactive: NCI-H226 lung 48.4% | NCI-H322M lung 37.1% | A549/ATCC NSCLC 24.3%
active: NCI-H460 lung 4.21% | HOP-92 NSCLC -15.3% | NCI-H522 lung -24.8% | 786-0 renal 5.35% | COLO 205 colon -92.3%

O=C(Nc1ccccc1O)c1ccc(NS(=O)(=O)c2cccc3cccnc23)cc1
inactive: NCI-H226 lung 50.3% | NCI-H322M lung 48.3% | HOP-62 NSCLC 38.3% | NCI-H460 lung 40.2% | NCI-H522 lung 37.7% | A549/ATCC NSCLC 51.1% | 786-0 renal 71.9% | COLO 205 colon 47.8%

COc1nc2c(cc1S(=O)(=O)c1ccccc1)CCc1c-2cnn1-c1ccccc1
inactive: NCI-H226 lung 87.2% | HOP-62 NSCLC 81.3% | NCI-H460 lung 77.5% | HOP-92 NSCLC 22.1% | NCI-H522 lung 47.9% | A549/ATCC NSCLC 57.7% | 786-0 renal 76.5% | COLO 205 colon 96.3%

O=C1/C(=C/c2ccc(Cl)cc2)CN(Cc2cn(CCCNc3ccnc4cc(Cl)ccc34)nn2)C/C1=C\c1ccc(Cl)cc1
active: NCI-H226 lung -81.4% | NCI-H322M lung -28.9% | HOP-62 NSCLC -69.4% | HOP-92 NSCLC -65.3% | NCI-H522 lung -92.8% | A549/ATCC NSCLC -62.9% | 786-0 renal -74.4% | COLO 205 colon -61.3%

COC(=O)c1ccc(C(=O)Nc2ccccc2N)cc1
inactive: NCI-H226 lung 73.9% | NCI-H322M lung 66.5% | HOP-62 NSCLC 95% | NCI-H460 lung 63.3% | NCI-H522 lung 75.1% | A549/ATCC NSCLC 94.7% | 786-0 renal 80.8% | COLO 205 colon 106%

Cc1nc2cc(Nc3nc(N4CCOCC4)nc(N4CCN(C)CC4)n3)ccc2n1Cc1ccccc1
inactive: NCI-H226 lung 71.3% | HOP-62 NSCLC 95% | NCI-H460 lung 107% | HOP-92 NSCLC 82.9% | NCI-H522 lung 92.6% | A549/ATCC NSCLC 102% | 786-0 renal 97.5% | COLO 205 colon 111%

CSC1=CC(=O)c2ccccc2C1=O
inactive: NCI-H226 lung 89.2% | NCI-H322M lung 107% | NCI-H460 lung 95.6% | NCI-H522 lung 18.5% | A549/ATCC NSCLC 99.1% | 786-0 renal 106% | COLO 205 colon 101%
active: HOP-92 NSCLC -29%

CCCCNNC(=O)c1ccc(Br)cc1
inactive: NCI-H226 lung 62.5% | NCI-H322M lung 59.3% | HOP-62 NSCLC 55.5% | NCI-H460 lung 50.1% | A549/ATCC NSCLC 57.6% | 786-0 renal 79% | COLO 205 colon 46.1%

COc1ccc(C(=O)C2=CC(=O)C(=O)C2)cc1OC
inactive: NCI-H226 lung 103% | HOP-62 NSCLC 94.1% | NCI-H460 lung 103% | HOP-92 NSCLC 95.9% | NCI-H522 lung 86.6% | A549/ATCC NSCLC 106% | 786-0 renal 101% | COLO 205 colon 112%

Cn1c2ccc(Cl)cc2c2nn(C(=O)c3ccccc3)c(=O)nc21
inactive: NCI-H226 lung 93.7% | NCI-H322M lung 106% | HOP-62 NSCLC 101% | NCI-H522 lung 101% | A549/ATCC NSCLC 113% | 786-0 renal 113% | COLO 205 colon 123%

C=C(C)CCCC(C)CC#N (centres undefined)
inactive: NCI-H226 lung 99.4% | HOP-62 NSCLC 90.7% | NCI-H460 lung 107% | HOP-92 NSCLC 95.1% | NCI-H522 lung 90.3% | A549/ATCC NSCLC 99.9% | 786-0 renal 97.3% | COLO 205 colon 106%

Cc1nc2cc(Nc3nc(Nc4ccc(F)cc4)nc(-c4cccs4)n3)ccc2n1Cc1ccccc1
inactive: NCI-H226 lung 65% | HOP-62 NSCLC 92.3% | NCI-H460 lung 39.6% | HOP-92 NSCLC 22% | NCI-H522 lung 53.5% | A549/ATCC NSCLC 43.1% | 786-0 renal 37.5% | COLO 205 colon 56.8%

COc1cc(NC(=O)COc2ccccc2)c(C(N)=O)cc1OC
inactive: NCI-H226 lung 76.5% | NCI-H322M lung 40.1% | HOP-62 NSCLC 30.5% | A549/ATCC NSCLC 20.5% | 786-0 renal 44.4%
active: NCI-H460 lung 7.91% | NCI-H522 lung -9.94% | COLO 205 colon 8.28%

Nc1nc(N)c(N=Nc2c(Br)cc(S(N)(=O)=O)cc2Br)c(N)n1
inactive: NCI-H226 lung 91.9% | HOP-62 NSCLC 103% | NCI-H460 lung 105% | HOP-92 NSCLC 85% | NCI-H522 lung 97.9% | A549/ATCC NSCLC 97.4% | 786-0 renal 106% | COLO 205 colon 104%

NC(=O)c1cc(Cl)ccc1NC(=O)COc1ccccc1
inactive: NCI-H226 lung 90.5% | NCI-H322M lung 46.7% | HOP-62 NSCLC 46.7% | NCI-H460 lung 29.6% | NCI-H522 lung 44.2% | 786-0 renal 60.1% | COLO 205 colon 25.4%

COc1nc2c(cc1S(=O)(=O)c1ccccc1)CCc1c-2cnn1-c1ccccc1Cl
inactive: NCI-H226 lung 51.8% | HOP-62 NSCLC 69.9% | NCI-H460 lung 67% | NCI-H522 lung 15.3% | A549/ATCC NSCLC 47.1% | 786-0 renal 51.6% | COLO 205 colon 70.4%
active: HOP-92 NSCLC -1.3%

Cc1ccc2c(N/N=C\c3ccco3)cc(C)nc2n1
active: COLO 205 colon 8.81%
inactive: NCI-H226 lung 77.6% | HOP-62 NSCLC 83.3% | NCI-H460 lung 34.1% | HOP-92 NSCLC 40.4% | NCI-H522 lung 88.6% | A549/ATCC NSCLC 46.4% | 786-0 renal 49.2%

O=C(Nc1ccc(Cl)c(Cl)c1)OCn1ncc2ccc([N+](=O)[O-])cc21
inactive: NCI-H226 lung 81.3% | HOP-62 NSCLC 71.6% | NCI-H460 lung 99.8% | HOP-92 NSCLC 62.6% | NCI-H522 lung 49.4% | A549/ATCC NSCLC 82.8% | 786-0 renal 83.3% | COLO 205 colon 93.2%

Cn1c2ccccc2c2nn(C(=O)c3ccccc3)c(=O)nc21
inactive: NCI-H226 lung 96.2% | NCI-H322M lung 99.6% | HOP-62 NSCLC 115% | NCI-H460 lung 105% | NCI-H522 lung 99% | A549/ATCC NSCLC 116% | 786-0 renal 107% | COLO 205 colon 118%

CN1CCN(CCCn2c3c(sc4ncccc43)c(=O)n3nnc(-c4ccccc4)c23)CC1
active: HOP-62 NSCLC -75.8% | NCI-H460 lung -70.7% | NCI-H522 lung -73.5% | A549/ATCC NSCLC -74.7%
inactive: NCI-H226 lung 96.2% | HOP-92 NSCLC 59.6% | 786-0 renal 95.4% | COLO 205 colon 63.6%

Brc1ccc(Br)nn1
active: NCI-H226 lung -26.8% | NCI-H322M lung -97.4% | NCI-H460 lung -21.9% | HOP-92 NSCLC -64.7% | NCI-H522 lung -33.2% | A549/ATCC NSCLC 5.91% | 786-0 renal -81% | COLO 205 colon -92.5%

O=C(Nc1ccc(F)cc1)c1ccc(C(=O)Nc2ccc(F)cc2)cc1
inactive: NCI-H226 lung 99.5% | HOP-62 NSCLC 98.2% | NCI-H460 lung 105% | HOP-92 NSCLC 105% | NCI-H522 lung 111% | A549/ATCC NSCLC 98.9% | 786-0 renal 98.8% | COLO 205 colon 114%

COc1ccc(C(=O)COc2cccc(/C=C3\CSc4ccc(C)cc4C3=O)c2)cc1
inactive: NCI-H226 lung 77.7% | NCI-H322M lung 104% | HOP-62 NSCLC 104% | HOP-92 NSCLC 98.5% | NCI-H522 lung 45.8% | A549/ATCC NSCLC 96% | 786-0 renal 100% | COLO 205 colon 116%

COc1c(Cl)ccc2c(-c3nc4cc(Cl)c(F)cc4s3)cc(=O)oc12
active: NCI-H522 lung -78.2% | 786-0 renal -43.3%
inactive: NCI-H226 lung 94.8% | NCI-H322M lung 106% | HOP-62 NSCLC 86.6% | NCI-H460 lung 99.2% | A549/ATCC NSCLC 78% | COLO 205 colon 124%

Cc1ccc(-c2c3c(N)c4c(nc3nc3c2c(C)nn3-c2ccccc2)CCCC4)cc1
inactive: NCI-H226 lung 91.8% | HOP-62 NSCLC 106% | NCI-H460 lung 101% | HOP-92 NSCLC 81.6% | NCI-H522 lung 91.6% | A549/ATCC NSCLC 93.3% | 786-0 renal 91.6% | COLO 205 colon 92.3%

Cc1ccc(N(CSc2ccc(Cl)cc2)CSc2ccc(Cl)cc2)cc1
inactive: NCI-H226 lung 71.9% | NCI-H322M lung 64.1% | NCI-H460 lung 14.3% | HOP-92 NSCLC 56.8% | NCI-H522 lung 39.3% | A549/ATCC NSCLC 28.5% | 786-0 renal 51.5% | COLO 205 colon 118%

Cn1c2ccccc2c2nn(Cc3ccccc3)c(=O)nc21
inactive: NCI-H226 lung 86.6% | NCI-H322M lung 113% | HOP-62 NSCLC 94.2% | NCI-H460 lung 102% | NCI-H522 lung 103% | A549/ATCC NSCLC 105% | 786-0 renal 108% | COLO 205 colon 119%

CCOc1ccc(/C=N\N2CCCCCC2)cc1OCC
inactive: NCI-H226 lung 90.7% | HOP-62 NSCLC 93.8% | NCI-H460 lung 106% | HOP-92 NSCLC 54.2% | NCI-H522 lung 97.8% | A549/ATCC NSCLC 106% | 786-0 renal 106% | COLO 205 colon 84.2%
